Source: PubChem BioAssay (several laboratories)
Ec RNAP inh: Escherichia coli RNA polymerase inhibition; P0A8V2; E. coli RNA polymerase, fluorescence transcription assay; inhibition, %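 (tested at 10 µM)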; 62,000 tested, 0.2% active; in the data active means inhibition above about 20%;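 further: 0% = enzyme without compound and 100% = no enzyme blank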
Target sequence (P0A8V2 whole entry, looked up): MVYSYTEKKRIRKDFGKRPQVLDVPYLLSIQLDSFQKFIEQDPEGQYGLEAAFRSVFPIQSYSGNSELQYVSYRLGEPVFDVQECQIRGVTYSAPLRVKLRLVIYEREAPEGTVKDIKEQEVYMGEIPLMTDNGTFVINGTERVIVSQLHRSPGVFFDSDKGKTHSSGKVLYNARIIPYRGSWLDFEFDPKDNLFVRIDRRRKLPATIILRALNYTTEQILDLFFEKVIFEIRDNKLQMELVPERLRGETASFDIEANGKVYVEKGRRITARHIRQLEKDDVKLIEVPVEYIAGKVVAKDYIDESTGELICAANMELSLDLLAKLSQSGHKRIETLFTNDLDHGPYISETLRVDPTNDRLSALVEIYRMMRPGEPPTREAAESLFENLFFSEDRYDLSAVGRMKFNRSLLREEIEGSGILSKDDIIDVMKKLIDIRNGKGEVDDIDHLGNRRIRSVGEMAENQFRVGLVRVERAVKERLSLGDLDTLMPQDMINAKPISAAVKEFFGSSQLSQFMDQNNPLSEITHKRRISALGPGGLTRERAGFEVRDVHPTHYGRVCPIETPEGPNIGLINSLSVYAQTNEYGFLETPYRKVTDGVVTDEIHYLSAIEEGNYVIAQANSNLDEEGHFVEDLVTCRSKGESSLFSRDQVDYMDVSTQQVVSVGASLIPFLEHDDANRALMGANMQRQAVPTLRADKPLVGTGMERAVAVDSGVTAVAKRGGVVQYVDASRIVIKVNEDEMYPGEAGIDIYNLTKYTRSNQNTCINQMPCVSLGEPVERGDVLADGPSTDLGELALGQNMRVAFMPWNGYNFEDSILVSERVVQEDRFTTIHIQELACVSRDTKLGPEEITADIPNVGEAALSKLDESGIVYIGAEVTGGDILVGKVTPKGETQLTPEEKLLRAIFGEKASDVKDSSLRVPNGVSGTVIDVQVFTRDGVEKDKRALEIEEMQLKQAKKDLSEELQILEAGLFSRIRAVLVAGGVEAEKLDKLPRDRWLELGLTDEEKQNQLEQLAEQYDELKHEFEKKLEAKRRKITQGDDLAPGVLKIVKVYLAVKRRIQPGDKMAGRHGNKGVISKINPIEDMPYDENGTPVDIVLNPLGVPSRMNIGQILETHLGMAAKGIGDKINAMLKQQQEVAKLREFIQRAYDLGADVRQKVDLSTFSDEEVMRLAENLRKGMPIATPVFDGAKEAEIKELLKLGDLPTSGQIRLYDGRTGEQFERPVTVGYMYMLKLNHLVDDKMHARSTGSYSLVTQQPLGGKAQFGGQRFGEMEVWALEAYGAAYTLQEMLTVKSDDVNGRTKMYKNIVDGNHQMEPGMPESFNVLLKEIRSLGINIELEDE
WNV protease inh: WNV NS2B-NS3 proteinase inhibition; 65,000 tested, 0.18% active; z-score (test concentration not listed); WNV NS2B-NS3 protease, fluorogenic substrate Ex360/Em465; hits give low values; AID 577; in the data active means z-score below about -3
ROCK2 blocker: blocks human Rho kinase 2 activity; purified ROCK2, Kinase-Glo ATP depletion luminescence; 60,000 tested, 0.35% active; inhibition, % at 6 µM; O75116;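 active means inhibition above the screen-wide mean inhibition plus 3 SD, cut at about 18% in these data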;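 further: plate controls were DMSO wells for no effect and Y-27632 control wells after no-enzyme background subtraction for full effect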
MMP13 inh: blocks human MMP13 activity. P45452. MMP-13 fTHP FRET cleavage, Mca fluorescence. inhibition, % at 4 µM. 65,000 tested, 0.07% active. AID 570;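 active means inhibition above the mean of compound-free control plate wells plus 3 SD, cut at about 14% in these data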;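 further: 0% = DMSO wells and 100% = wells with reference MMP-13 inhibitor after basal subtraction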
Hsp90 block: displaces geldanamycin probe from tumor Hsp90 | P07900 | NCI-N417 lysate Hsp90, Cy3B-geldanamycin FP displacement | inhibition, % at 30 µM | 64,000 tested, 0.35% active;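 active means inhibition above 50%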;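 further: 0% = tracer plus lysate wells and 100% = tracer alone without lysate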
PKA inh: blocks human protein kinase A activity; P17612; PKA Kemptide phosphorylation, Kinase-Glo ATP luminescence; inhibition, % at 6 µM; 65,000 tested, 0.1% active;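 active means inhibition above the screen-wide mean inhibition plus 3 SD, cut at about 21% in these data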
Starred values were filed as active, the others as inactive; nt = no result shown. The list is not random: actives were taken first. Their share in the collection is about 0.79%.

SMILES	Ec RNAP inh	WNV protease inh	ROCK2 blocker	MMP13 inh	Hsp90 block	PKA inh
COc1ccc(OC)c(S(=O)(=O)N2CCc3ccccc32)c1	10	-1.1	16	-3	0	6
CCCc1cc2c(cc1NS(=O)(=O)c1ccc(CCNC(C)=O)cc1)OCO2	7	0.25	1	1	57*	-3
Cc1ccc(Cl)cc1N1CCN(C(=O)c2cn(C)c(=O)c3c2c2ccccc2n3C)CC1	-7	-0.59	9	-4	-4	7
CC(=O)Nc1nonc1NC(C)=O	6	1.4	-8	2	4	-8
O=C1CC(N2CCOCC2)C(=O)N1Cc1ccc(N2CCCC2=O)cc1 (stereo not drawn)	8	-3.2*	6	3	-3	-3
Cc1ccc(Sc2c(C)[nH]n(C(C)(C)C)c2=O)cc1	4	-0.57	4	2	3	9
COc1ccc(CNC(=O)C(C)NC(=O)c2cc3ccccc3o2)cc1 (stereo not drawn)	39*	-0.4	-9	0	-1	-6
Cc1ccc2c(c1)nnn2C1CCN(C(=O)C2CCCCC2)CC1	9	2.7	4	1	1	13
CN(C)c1ccc(N=Cc2nc(-c3ccccc3)oc2O)cc1	9	0.74	1	9	54*	0
CCCCN(CC)CCNC(=O)C1c2cc(OC)c(OC)cc2C(=O)N2CCc3ccccc3C12 (stereo not drawn)	3	-1.5	1	7	-5	2
COc1ccc(C(c2nnnn2C2CCCC2)N2CCC(C)CC2)cc1 (stereo not drawn)	-3	-0.94	-2	4	-3	4
COc1ccc(S(=O)(=O)n2nc(OC(=O)c3cccs3)cc2N)cc1	0	-5.6*	4	1	-5	2
c1nc(N2CCCC2)c2[nH]cnc2n1	nt	nt	nt	2	nt	22*
COc1ccccc1N(CC(=O)Nc1c(C)cccc1C)S(C)(=O)=O	4	-0.68	nt	nt	nt	nt
CC(=O)NCCc1ccc(S(=O)(=O)NCc2ccc3c(c2)OCO3)cc1	8	-0.64	2	-2	-1	6
O=C(Nc1ccccc1C(=O)NCCCn1ccnc1)c1ccccc1	21*	0.32	2	6	0	-3
CCC(C)c1ccc(O)c(N)c1 (stereo not drawn)	28*	0.39	2	6	13	2
CSc1ccccc1N=Cc1nc(-c2ccccc2)oc1O	4	0.1	2	-18	-1	-2
CC(=O)Nc1ccc(C(=O)OCCC(C)C)cc1	68*	1.2	-2	2	0	-4
O=C(Cn1cnc2ccccc2c1=O)NCCC(=O)Nc1ccc2c(c1)OCCO2	0	-1.6	3	0	86*	-8
CCOC(=O)N1CCN(C(=O)c2ccc(C)c(S(=O)(=O)Nc3cccc(C)c3C)c2)CC1	-2	1.5	-3	4	0	-4
CCOc1ccc(S(=O)(=O)Nc2ccc3c(c2)OCO3)c2cccnc12	5	-0.68	1	2	54*	0
COc1ccc(S(=O)(=O)n2nc(OC(=O)c3ccccc3)cc2N)cc1	4	-6.4*	-1	-1	1	-2
O=C(NCc1cccnc1)C1c2ccccc2C(=O)N1Cc1ccco1 (stereo not drawn)	8	0.36	5	2	57*	8
CCN(CC)CCCNc1cc(OC)cc2ccc(OC)nc12	nt	nt	nt	nt	67*	nt
SMILES	Ec RNAP inh	WNV protease inh	ROCK2 blocker	MMP13 inh	Hsp90 block	PKA inh
O=C(O)c1ccc2c3c(ncnc13)-c1ccccc1C2=O	19	0.44	-3	-7	90*	4
CC(C(=O)Nc1nccs1)N1C(=O)C2CC=CCC2C1=O (stereo not drawn)	2	0.67	3	-1	-4	8
O=C(NCCc1ccccc1)c1cnc2sccn2c1=O	8	1.9	1	-14	1	0
CCOC(=O)c1[nH]c(C)c(C(=O)Nc2ccccc2C)c1C	21*	0.4	4	4	-2	0
COc1ccc(-n2nc3c(c2NC(=O)c2cc(Br)ccc2Cl)CS(=O)C3)cc1 (stereo not drawn)	11	-0.32	1	5	-1	0
COc1ccc2[nH]c3c(c2c1)CN(C)CC3	0	1.4	1	2	-6	-3
C[C@@](Cc1ccc(O)c(O)c1)(NN)C(=O)O	nt	-0.6	nt	nt	31	nt
Cc1csc2nc(CNC(=O)C3CC=CCC3C(=O)O)cn12 (stereo not drawn)	4	-4.3*	4	-3	-6	6
COc1ccc(OC)c(-c2cc(C(=O)N3CCCc4ccccc43)no2)c1	7	-0.39	2	3	0	12
